Source: PubChem BioAssay (National Center for Advancing Translational Sciences (NCATS))
The list is not random: actives were taken first. Their share in the collection is about 2.4%.
D2 PAM-1 – HTS Assay for Positive Allosteric Modulators of the Human D2 Dopamine Receptor: Primary Screen for Potentiators; potentiation, % at 10 µM; D(2) dopamine receptor (Homo sapiens), P14416; 340,000 tested, 0.34% active; HEK293 T-REx D2, calcium flux, EC20 dopamine potentiation;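 active = potentiation over 3 SD above the plate norm, cut at about 30% in these data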
Target sequence (P14416 whole entry, looked up): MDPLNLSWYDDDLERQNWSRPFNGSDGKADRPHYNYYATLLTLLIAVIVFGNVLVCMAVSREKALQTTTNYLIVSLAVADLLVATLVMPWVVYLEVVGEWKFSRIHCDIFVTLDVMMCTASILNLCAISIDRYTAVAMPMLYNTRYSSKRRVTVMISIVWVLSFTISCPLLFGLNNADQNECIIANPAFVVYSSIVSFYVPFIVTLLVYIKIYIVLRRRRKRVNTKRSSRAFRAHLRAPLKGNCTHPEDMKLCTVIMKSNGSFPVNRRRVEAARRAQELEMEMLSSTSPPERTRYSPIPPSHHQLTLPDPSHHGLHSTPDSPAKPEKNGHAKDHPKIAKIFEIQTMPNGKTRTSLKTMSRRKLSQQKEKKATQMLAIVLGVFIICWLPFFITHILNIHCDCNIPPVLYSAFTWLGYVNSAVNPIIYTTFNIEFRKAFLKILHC
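Calcium flux readout, no-wash dye, 1 read/s. Inducible HEK293 Trex D2 line, overnight 30 C. Compound alone 180 s (agonist flags), then EC20 dopamine, another 180 s to score potentiation.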
D2 PAM-2 – Beta-Arrestin HTS for Positive Allosteric Modulators of the Human D2 Dopamine Receptor: Potentiators | DiscoveRx D2 beta-arrestin cells, luminescence, 90 min; 100% = 57 uM dopamine signal | potentiation, % (concentration not given with the values) | 360,000 tested, 0.23% active; in the data active = potentiation above about 50%
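PathHunter beta-arrestin assay in DiscoveRx D2 cells. Compounds were added with an EC20 of dopamine (50 nM final) for 90 min at 37 deg C. Luminescence was read 1 h after detection reagent, with 57 uM dopamine as the EC100 control.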
D2 ag-1 – Beta-Arrestin HTS for Positive Allosteric Modulators of the Human D2 Dopamine Receptor: Agonists; D(2) dopamine receptor (Homo sapiens), P14416; DiscoveRx PathHunter D2 beta-arrestin, luminescence, 90 min; 100% = 57 uM dopamine signal; activation, % (test concentration not listed); 360,000 tested, 0.084% active; AID 624465, 2012; in the data active = activation above about 40%
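DiscoveRx PathHunter D2 beta-arrestin cells (2,100/well) attached overnight, then compound-stimulated 90 min at 37 C in HBSS/10 mM HEPES/0.1% Tween-20 buffer; beta-galactosidase complementation read by luminescence after 1 h at ambient temperature. Dopamine 57 uM final (EC100) as control.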
D2 ag-2 – HTS Assay for Allosteric Agonists of the Human D2 Dopamine Receptor: Primary Screen for Agonists; D(2) dopamine receptor (Homo sapiens), P14416; HEK293 T-REx D2 cells, calcium flux agonist mode; activation, % at 2 µM; 340,000 tested, 0.53% active; AID 485358, 2010;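 active = activation over 3 SD above normal in the single-dose calcium agonist read, cut at about 30% in these data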
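Tetracycline-induced HEK293 Trex cells with D2 receptor force-coupled to calcium signaling, plated overnight at 30 C and loaded with no-wash calcium dye. Calcium flux read kinetically for 180 s after compound addition; responses flag agonists.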
D2 antag – HTS Assay for Allosteric Antagonists of the Human D2 Dopamine Receptor: Primary Screen for Antagonists; HEK293 TREx D2 cells, calcium flux, dopamine EC80; inhibition, % at 10 µM; 340,000 tested, 2% active; AID 485344, 2010; in the data active = inhibition above about 30%; inactive = below that, where a call was filed
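Calcium flux kinetic readout in an inducible HEK293 TREx D2 line plated overnight at 30 C. After 180 s compound exposure, an EC80 dopamine challenge follows with another 180 s kinetic read to detect antagonism.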
Of the large screens only hits and unclear results are named; the others gave an inactive call.

COc1ccc(CNC(=O)COC(=O)Cc2ccc(Br)cc2)cc1	none (no result: D2 PAM-1, D2 ag-2, D2 antag)
COCCCNCCOc1ccccc1-c1ccccc1	D2 antag 92.5
O=C1CSC(c2cccnc2)N1CCc1ccccn1 (centres undefined)	D2 antag 54.6
COC(C[C@H](O)C[C@H](O)[C@H](C)OCc1ccccc1)OC	D2 antag 38
O=C(NCC(c1cccnc1)N1CCOCC1)c1cccs1 (centres undefined)	D2 antag 34
O=C(/C=C/c1ccccc1Cl)NC1CCCCC1	none
CC(C)(CO)Nc1nc(N2CCCC2)nc(N2CCCC2)n1	D2 antag 47
COCCCN1C(=O)C(CC(=O)NCCCCc2ccccc2)CC(C(=O)N(C(C)C)C(C)C)=C1C (centres undefined)	none (no result: D2 PAM-1, D2 ag-2, D2 antag)
CCCN1CCC(=O)N([C@H](COc2ccccc2)Cc2ccccc2)CC1	D2 antag 39
Cc1ccc(C)c(Cn2c(SCC(=O)N(C)Cc3ccccc3)nc3ccccc32)c1	none (no result: D2 PAM-2, D2 ag-1, D2 antag)
O=C(CN1C(=O)NC(c2ccccc2)(c2ccccc2)C1=O)NC1CCCCC1	none
CCCC(=O)Nc1ccc2nn(-c3ccc(CC)cc3)nc2c1	none (no result: D2 PAM-2, D2 ag-1, D2 antag)
COc1ccc(OCCCN2CCc3ccccc3C2)cc1	D2 antag 72
Cc1ccc(N=Cc2sc(O)c3ccccc23)c(C)c1	D2 PAM-2 inconclusive, D2 antag 58
COc1ccccc1N1CCN(CCCOc2ccc(F)cc2)CC1	D2 antag 89.3
CCOc1ccc(CN2CCC(Cc3ccccc3)CC2)cc1	D2 antag 30.4
Oc1ccc(CN2CCc3ccccc3C2)c2cccnc12	D2 antag 65
CCC(C)(C)NC(=O)C(c1cccnc1)N(C(=O)c1csnn1)c1ccccc1 (centres undefined)	D2 PAM-1 40.3
Oc1ccccc1N1CCN(C(=S)Nc2ccc(SC(F)F)cc2)CC1	none
Cc1c(NS(=O)(=O)c2ccccc2)cc(Cl)c(O)c1C	D2 PAM-2 62, D2 ag-1 inconclusive (no result: D2 PAM-1)
O=c1n(Cc2ccc([N+](=O)[O-])cc2)c2ccccc2c2nc(-c3ccccc3)nn12	none (no result: D2 PAM-2, D2 ag-1, D2 antag)
O=C(NCc1ccccc1)NC1COc2ccccc2C1 (centres undefined)	none (no result: D2 PAM-2, D2 ag-1, D2 antag)
CC(Oc1ccc(F)cc1)C(=O)Nc1cc(S(=O)(=O)N2CCOCC2)ccc1N1CCCC1 (centres undefined)	none
Cc1ccc(S(=O)(=O)n2ccc3cccnc32)cc1	D2 antag 37
Cc1nn(Cc2ccccc2)c(C)c1NC(=O)c1ccc([N+](=O)[O-])cc1[N+](=O)[O-]	D2 PAM-2 88, D2 ag-1 inconclusive
Cc1ccc(S(=O)(=O)N(C(=O)c2ccncc2)c2ccc(OC(=O)c3ccncc3)c3ccccc23)c(C)c1	D2 PAM-2 89.9, D2 ag-1 inconclusive (no result: D2 PAM-1, D2 ag-2, D2 antag)
COc1cc(C2Nc3cc(C)c(C)cc3NC3=C2C(=O)CC(C)(C)C3)ccc1OC(C)=O (centres undefined)	none
COc1cc(/C=C/C(=O)c2ccc3c(c2)OCO3)cc(Cl)c1O	D2 ag-2 78, D2 antag 35
Cc1cccc(NC(=O)c2sc3nc(-c4cc5ccc(O)cc5oc4=O)[nH]c(=O)c3c2C)c1	none (no result: D2 PAM-1, D2 PAM-2, D2 ag-1, D2 antag)
CCN(CC)C(=O)CN1C(=O)/C(=C/c2ccccc2)SC1=S	none
CC(C)OC(=O)N(C)C[C@@H]1OCc2cnnn2CCCC(=O)N([C@H](C)CO)C[C@@H]1C	none (no result: D2 PAM-1, D2 ag-2, D2 antag)
CCCOc1ccc(C(=O)NNC(=S)NC(=O)c2ccccc2)cc1	D2 ag-2 44.6
CCCCOc1ccc(-c2nc(-c3cccnc3)no2)cc1	D2 antag 34.4
CCCCSCCCNC(=O)C1CCN(Cc2nc(-c3ccc(CC)cc3)oc2C)CC1	none (no result: D2 PAM-2, D2 ag-1, D2 antag)
CCOc1ccc(C(=O)CN2C(=O)NC3(CCCCCC3)C2=O)cc1	none
COc1cc2cc(CNc3ccc(C)cc3)c(=O)n(CC(=O)Nc3ccc(F)cc3F)c2cc1OC	none (no result: D2 PAM-2, D2 ag-1, D2 antag)
CC(=O)N(C(C)=O)c1nc2nc(C)cc(C)n2n1	D2 antag 102
COc1ccc(OCC(=O)Nc2ccc3c(c2)nc(CN2CCN(C(C)=O)CC2)n3C)cc1	none
Cc1cc(NC(=O)CSCC(=O)Nc2cc(C(F)(F)F)ccc2N2CCCC2)no1	none
C1CNCCNCCCNCCNC1	D2 antag 46 (no result: D2 PAM-2, D2 ag-1)
COc1ccc(NC(=O)N2CCN(C(=O)Nc3ccc(OC)cc3)CC2)cc1	none
COc1ccc(S(=O)(=O)c2c(C(=O)c3ccc(C)c(C)c3)cnc3ccc(C)cc23)cc1	none (no result: D2 PAM-2, D2 ag-1, D2 ag-2, D2 antag)
COc1cc(NC(=O)CCn2nc(C)c(S(=O)(=O)N3CCCCC3)c2C)cc(OC)c1OC	none (no result: D2 PAM-2, D2 ag-1, D2 antag)
Cc1cc(NS(=O)(=O)c2ccc(NC(=O)c3ccc([N+](=O)[O-])c(Cl)c3)cc2)no1	none (no result: D2 PAM-1, D2 ag-2, D2 antag)
CC1CC(=O)C2=C(C1)Nc1ncnn1C2c1ccccc1 (centres undefined)	D2 PAM-1 34.2
Cc1ccc(C(=O)Nc2ccc(Br)cc2)cc1S(=O)(=O)NCc1ccccc1	none (no result: D2 PAM-2, D2 ag-1, D2 antag)
CN(CCOc1ccccc1)CCOc1ccccc1	D2 antag 37
O=C(Cc1ccc(Cl)cc1)NNC(=S)NC(=O)c1cccnc1	D2 antag 40
Cn1cccc1-c1cc(C(=O)N/N=C/c2ccccc2Cl)[nH]n1	D2 antag 88
CN1C(=CC=C2C=C(I)C(=O)C(I)=C2)C(C)(C)c2ccccc21	none
CCCCn1c(-c2nonc2N)nc2ccccc21	none
COc1ccc(S(=O)(=O)N2CCCCCC2)cc1C(=O)N1CCCCC1	none
CCOC(=O)c1c(S(=O)(=O)N2CCC(C(=O)N3CCN(c4cccc(C)c4C)CC3)CC2)c(C)n(C)c1C	none (no result: D2 PAM-2, D2 ag-1, D2 antag)
O=C(/C=C/c1ccc(Cl)cc1)NC(=S)Nc1ccc(CN2CCOCC2)cc1	D2 ag-2 35
O=C(Cn1ccc(C(F)(F)F)n1)N=Nc1c(O)[nH]c2ccc(Br)cc12	D2 PAM-1 42
Cc1cc(=O)oc2c3c(cc(OCC(=O)NCC(=O)N[C@H](C(=O)O)C(C)C)c12)OC(C)(C)CC3	D2 antag 30
Cc1ccc(CN2CCN(CC(=O)NC(C)CCc3ccccc3)C2=O)cc1 (centres undefined)	D2 PAM-1 30
CCOC(=O)c1oc2ccc(S(=O)(=O)n3nc(-c4ccc(C)cc4)cc3N)cc2c1C	D2 antag 35
N/C(CN1CCCC1=O)=N\OC(=O)c1ccc(Cl)cc1	none
O=C(Nc1ccc(F)c(Cl)c1)c1cc(S(=O)(=O)N2CCCc3ccccc32)ccc1F	none (no result: D2 PAM-2, D2 ag-1, D2 antag)
O=C(OCC(=O)N1CCN(c2ccccc2)CC1)c1cccc([N+](=O)[O-])c1	D2 antag 30
CCOc1ccc(CN2CCC(n3nccc3NC(=O)c3ccccc3OC)CC2)cc1	D2 antag 38.2
N/C(=N\OC(=O)N1c2ccccc2Sc2ccccc21)c1ccccc1	none
Brc1cnc(N2CCCC2)nc1N1CCOCC1	D2 antag 35
